TCR activator: activators of T cell receptors; Potency, µM (titrated, usually from 9.22 µM), for the others: at the top dose activation of IL-2 secretion, most hits filed as activators; 330,000 tested, under 10 active; primary human leukocytes, anti-CD3, IL-2 HTRF, 48 h; also: % of control where 0% means no effect
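IL-2 release read by HTRF sandwich (Eu cryptate donor, d2 acceptor, 665 nm emission) after 48 hr exposure of primary human leukocytes to compound together with anti-CD3 beads in the absence of co-stimulatory signals.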
AT treatment: potential ataxia-telangiectasia treatments restoring KAP-1 phosphorylation. F2112 A-T fibroblasts, KAP-1 phosphorylation AlphaLISA; neocarzinostatin DNA damage 30 min before lysis. Potency, µM (titrated, usually from 57.5 µM), for inactives: at the highest dose activation, most hits filed as activators. hit rate 0.19% among 320,000. AID 485349; also: potency is read from the fitted curve at half-maximal effect; % of control where 0% means no effect; nearly all actives have a fitted effect of over 45% in size
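hTERT-immortalized A-T patient fibroblasts (F2112), 500 cells/well in OPTI-MEM, 1% FBS, got compounds for 60 min, then NCS for 30 min at 37C. Lysates were then assayed for phospho-KAP-1 by AlphaLISA (anti-pKAP1 donor, anti-KAP1 acceptor beads), 6 hr at 25C.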
Tb PFK inh: inhibitors of T. brucei phosphofructokinase | Potency, µM (top dose mostly 57.5 µM), inactives show at the top dose activity, negative = inhibition, hits mostly inhibitors | AID 485367 | hit rate 0.17% among 330,000 | T. brucei PFK, ADP-Glo luminescence | O15648;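 also: potency is read from the fitted curve at half-maximal effect; 0% = uninhibited 1x PFK enzyme wells and -100% = no-enzyme wells; nearly all actives have a fitted effect of over 60% in size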
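1.25 nM PFK with 0.5 mM F6P and 0.1 mM ATP in 0.1 M TEA pH 8.0, 5 mM MgCl2, incubated 45 min at room temperature; ADP measured by ADP-Glo luminescence; compounds titrated up to 57 uM.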
IL2 activator: activators of IL-2. IL-2 activation reporter assay, cell-based qHTS; stimulated with anti-CD3/CD4/CD28 beads; in transgenic mouse T cells. activation, % (series mostly up to about 46 µM). hit rate 0.065% among 360,000; in the data active = activation above about 50%; inconclusive = mostly about 30% to 49%; also: 0% is about no effect
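Readout is EGFP and DsRed signal by fluorescent plate cytometry after 18 h at 37 degrees C. Transgenic mouse T cells (750/well) received compound for 60 min before bead stimulation (anti-CD3, anti-CD4, anti-CD28); memory T cells served as non-tolerant control.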
a7 integrin act: integrin-mediated muscular dystrophy alleviation activation; alpha7betagal myoblasts, beta-gal FDG fluorescence, 48 h; Potency, µM (highest dose often 38.3 µM), for inactives: top-dose activation, hits mostly activators; hit rate 0.064% among 350,000;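 also: potency is read from the fitted curve at half-maximal effect; 100% = response of the positive control SU9516; nearly all actives have a fitted effect of over 60% in size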
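Alpha7betagal+/- myoblasts (passage 13) were plated 16-24 hr, then exposed to compounds (1:260 dilution of DMSO stock) for 48 hours at 37C. After MPER lysis, β-galactosidase reporter activity was read as FDG fluorescence (ex 480/em 540) after 30 minutes.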
PKM2 activator: increases activity of human pyruvate kinase M2. P14618. purified PKM2, Kinase-Glo ATP luminescence, activation; response scale: 0% is enzyme alone, no compound. Potency, µM (series often up to 57.5 µM), without a hit: at the highest dose activation, most hits filed as activators. hit rate 0.34% among 260,000. AID 1631; also: potency is read from the fitted curve at half-maximal effect; % is scaled to controls: 0 for no effect and ±100 for the full control effect; nearly all actives have a fitted effect of over 55% in size
Target sequence (P14618 whole entry, looked up): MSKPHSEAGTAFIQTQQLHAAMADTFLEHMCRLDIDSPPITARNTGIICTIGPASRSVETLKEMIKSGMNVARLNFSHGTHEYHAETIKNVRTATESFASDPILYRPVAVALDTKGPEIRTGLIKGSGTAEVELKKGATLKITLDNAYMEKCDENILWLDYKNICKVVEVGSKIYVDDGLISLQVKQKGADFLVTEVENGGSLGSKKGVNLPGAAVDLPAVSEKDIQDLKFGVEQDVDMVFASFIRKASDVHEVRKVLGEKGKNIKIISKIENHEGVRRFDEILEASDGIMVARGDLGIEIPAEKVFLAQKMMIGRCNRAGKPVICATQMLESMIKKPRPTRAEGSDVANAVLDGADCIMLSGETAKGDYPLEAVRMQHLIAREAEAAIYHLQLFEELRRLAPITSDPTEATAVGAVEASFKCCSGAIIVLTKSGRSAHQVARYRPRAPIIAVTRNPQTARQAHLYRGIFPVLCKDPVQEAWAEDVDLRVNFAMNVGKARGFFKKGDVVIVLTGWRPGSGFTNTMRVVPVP
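Purified hPK-M2 (>95% pure) converted ADP (0.1 mM final) to ATP with 0.5 mM PEP in 50 mM imidazole pH7.2, KCl, MgCl2, Tween 20, BSA; 1 h at room temperature. ATP detected by Kinase-Glo luminescence.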
* hit, by the source's call; ? = inconclusive; nt = no result shown; [ ] = dose if it differs, or a comment. Shown are actives, neighbours in structure and some others; about 0.69% of the full set was active somewhere. Unless noted, calls follow the shape of the dose curve; as a rule, active = well fitted curve in the direction sought with a large enough effect; inconclusive = small, poorly fitted or top-dose-only effect, or another doubt; inactive = no such curve, though single readings can be large; an effect the other way counts as inactive or inconclusive.

SMILES	TCR activator	AT treatment	Tb PFK inh	IL2 activator	a7 integrin act	PKM2 activator
COC(=O)c1ccc(C(NC(=O)OCc2ccccc2)/C(C)=C/[C@@H](C)C(=O)NCc2nn(-c3ccccc3)nc2C)cc1 (some centres not stated)	nt	nt	nt	nt	nt	0%
COCCSc1ccccc1C(=O)Nc1cc(C)cc(C)c1	-8%	2%	4%	-1	4.5µM*	?
CCC1=C2CC[C@H]3C(=O)N(CC)C(=O)[C@H]3[C@H]2[C@@]2(C)C(=NCCc3c[nH]c4ccccc34)OC(=O)N2C1=O	nt	nt	nt	nt	nt	-1%
Cc1nc(NCc2ccccc2)c2nc(-c3ccccc3)n(CCCN3CCCCC3C)c2n1 (configuration not stated)	nt	nt	nt	nt	nt	-3%
CCN(CC)c1ccc(/C=C/c2cc(-c3ccccc3)c3ccccc3n2)cc1	0%	11µM*	3%	20	3%	4%
O=C(CNc1n[nH]c(=O)[nH]c1=O)N/N=C/C1CC=CCC1 (configuration not stated)	0%	32µM*	1%	0	-5%	4%
CCOc1ccc(NC(=O)CN2C(=O)NC(CCSC)C2=O)cc1 (configuration not stated)	2%	-15%	2%	1	10µM*	0%
Cc1cc(C(=O)OCC(=O)N2CCCC2)c2ccccc2n1	-3%	nt	3%	-1	7%	-12%
CCCn1c(-c2ccc(F)cc2)nc2c(NCCCCN(CC)CC)nc(C)nc21	nt	nt	nt	nt	nt	-3%
COC(=O)c1ccccc1NS(=O)(=O)c1ccc2c(c1)oc(=O)n2C	14%	1%	0%	0	-10%	11%
Clc1ccc(-c2nnc(-c3cccc4ccccc34)o2)cc1Cl	3%	16µM*	1%	-1	14%	-6%
Nn1c(SCc2ccc(F)cc2)nnc1-c1ccccn1	-26%	16µM*	-1%	-2	-13%	-3%
CCCCCCSc1cccc(-c2nc3cc(C)ccn3c2NCc2ccccc2)c1	3%	20µM*	-4%	-1	-29%	nt
CCNc1nc(Oc2ccc(Cl)cc2Cl)cc(C(F)(F)F)n1	2%	32µM*	-6%	-3	15%	-1%
CCNc1nc(Oc2c(Cl)cccc2Cl)cc(C(F)(F)F)n1	2%	15%	0%	-3	-2%	4%
COc1cccc(CNC(=O)N2CCN(S(=O)(=O)c3ccc(C)cc3)CC2)c1	1%	-3%	-4%	-1	8%	11µM*
Cc1ccc(NC(=O)NC(=O)N(C(C)C)S(C)(=O)=O)nc1	0%[46.1 µM]	0.71µM*	4%	-3	-8%	-14%
c1ccc(C2=NN(c3ccccc3)C(c3ccco3)C2)cc1 (configuration not stated)	-1%	16µM*	-3%	0	-26%	15%
CCC/C=C(\CCC)C(NC(=O)c1ccccc1)c1ccccc1 (configuration not stated)	nt	nt	nt	nt	nt	-14%
CN(Cc1cc(Cl)cc(Cl)c1)CC(C(=O)c1ccccc1)c1ccccc1 (configuration not stated)	-2%	nt	nt	-1	-53%	nt
COC(=O)c1ccc(C(NC(=O)OCc2ccccc2)/C(C)=C/[C@@H](C)C(=O)NCc2nc3ccccc3s2)cc1 (some centres not stated)	nt	nt	nt	nt	nt	0%
O=C(NCCCn1ccnc1)/C(=C/c1cccs1)NC(=O)c1ccco1	-2%	0%	1%	0	8.9µM*	-7%
CC(C)c1ccc(-c2cc(C(=O)N3CCOCC3)c3cc(Br)ccc3n2)cc1	-20%	4.5µM*	0%	0	3%	-1%
CCCCS(=O)(=O)N1CCc2nc(COc3ccccc3)c3c(c2C1)CO[C@@H](C)C3	nt	nt	nt	nt	nt	-4%[11.5 µM]
O=C(O)c1sccc1Oc1ccc(NS(=O)(=O)c2cccc(F)c2)cc1	-1%	45µM*	-5%	3	40%	nt
SMILES	TCR activator	AT treatment	Tb PFK inh	IL2 activator	a7 integrin act	PKM2 activator
CC(=O)c1cnc2nc(SCc3ccccc3C)nn2c1C	-3%	0%	3%	-3	-7%	13µM*
CCCc1cc(C(=O)Nc2ccccc2SC)no1	5%	40µM*	0%	-2	0%	-7%
CC#CCN1c2ccccc2[C@]23C[C@@H](C(=O)OC)N(C(=O)c4cccs4)C2=NC(C(=O)OC)=C(C(=O)OC)[C@H]13	nt	nt	nt	nt	nt	0%[11.5 µM]
Cc1ccc(NS(=O)(=O)c2ccc3c(c2)oc(=O)n3C)cc1F	-4%	-6%	2%	1	21%	4.5µM*
CCCCCC1=C2CNC(CCC)(C(=O)OC)C=C2C(C)C1=O (configuration not stated)	nt	nt	nt	nt	nt	6%
N#Cc1ccc(NCCc2ccccn2)c([N+](=O)[O-])c1	4%	0%	-1%	0	21%	14µM*
CN1CCc2nc(SCC(=O)Nc3cccc(F)c3)c(C#N)c(-c3cccs3)c2C1	-2%	-4%	-22%	-1	18%	18µM*
COC1=C(N)C(=O)c2nc(-c3nc(C(=O)O)c(C)c(-c4ccc(OC)c(OC)c4O)c3N)ccc2C1=O	-15%	0.71µM*	?	-1	nt	-1%
COc1ccc(N(C(=O)c2snc(C(N)=O)c2N)C(C(=O)NC2CCCC2)c2ccc(OC)c(OC)c2)cc1 (configuration not stated)	9%	-6%	0%	1	7%	nt
COc1ccc(Cc2[nH]n3c(=O)c(Cl)c(C)nc3c2-c2ccccc2)cc1	-6%	-1%	8%	-1	-7%	11%
COc1ccc([C@]23Cc4ccccc4C(O2)C2=C(O3)C(=O)c3ccccc3C2=O)cc1	nt	2%[11.5 µM]	2%[11.5 µM]	nt	nt	1%[11.5 µM]
Cc1ccc(NC(=O)Nc2cccnc2)cc1NC(=O)Nc1cccnc1	10%	1.3µM*	2%	-2	-8%	1%
CCc1nc2c(OCCC3CCCCC3)cccn2c1N(C=O)Cc1ccc(OC)cc1	nt	nt	nt	-1	nt	nt
COc1ccc(C(=O)OCC(=O)c2ccc[nH]2)cc1	4%	-2%	-2%	2	13%	nt
COc1ccc(CCN2C(=NC(=O)C(C)C)SC3CS(=O)(=O)CC32)cc1 (configuration not stated)	-9%	0%	3%	0	-18%	-1%
CC(/C=N/NC(=O)CNc1n[nH]c(=O)[nH]c1=O)c1ccccc1 (configuration not stated)	-1%	-9%	-3%	0	0%	2%

Bioassay records: PubChem, National Center for Advancing Translational Sciences (NCATS)
